AMA1-RON2 inh: inhibitors of Plasmodium falciparum AMA1-RON2 interaction; AlphaScreen AMA1-biotinylated RON2 peptide binding; Potency, µM (series often up to 58.2 µM), for the others: at the top dose activity change, negative = inhibition, usual class: inhibitors; 360,000 compounds, 0.2% hits;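 note: 0% = vehicle wells and -100% = peptide control; nearly all actives have a fitted effect of over 45% in size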
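AMA1 (3D7) with his tag at 25 nM final met compounds first, then biotinylated RON2 peptide at 25 nM; detection used donor plus acceptor beads, 10 µg/mL apiece, read by AlphaScreen after 30 min at room temperature.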
HCV inhibitor: HCV inhibition; AID 651820; Huh7.5.1 HCVcc-Cre infection, luciferase reporter, 44 h; Potency, µM (top dose mostly 41.8 µM), for the others: at the highest dose activity change, negative = inhibition, hits mostly inhibitors; 340,000 compounds, 3.4% hits
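A cell-based infection assay in which seeded cells (1,000 per well) receive test compound after 4 h, are inoculated with HCVcc-Cre at approximately 0.5 moi, and are incubated 44 h before luminescence detection.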
Pf growth 48h: P. falciparum growth inhibition at 48 hours (one generation) | 310,000 compounds, 5.9% hits | Potency, µM (top dose mostly 28.7 µM), without a hit: top-dose activity change, negative = inhibition, hits mostly inhibitors | P. falciparum luciferase growth in erythrocytes, 48 h | AID 504832
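In quantitative HTS format, infected erythrocytes bearing luciferase-reporter parasites were treated for a single generation at 37 C. Luminescence after adding detection reagent served as the growth measure.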
AmpC detergent: blocks E. coli AmpC beta-lactamase in detergent assay; Potency, µM (highest dose often 114 µM), inactives show top-dose activity change, negative = inhibition, usual class: inhibitors; 370,000 compounds, 0.041% hits; AID 485294; AmpC hydrolysis of nitrocefin, absorbance 480 nm, 0.01% Triton; P00811;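 note: 0% = no-compound wells and -100% = no-enzyme wells; nearly all actives have a fitted effect of over 25% in size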
Target sequence (P00811 whole entry, looked up): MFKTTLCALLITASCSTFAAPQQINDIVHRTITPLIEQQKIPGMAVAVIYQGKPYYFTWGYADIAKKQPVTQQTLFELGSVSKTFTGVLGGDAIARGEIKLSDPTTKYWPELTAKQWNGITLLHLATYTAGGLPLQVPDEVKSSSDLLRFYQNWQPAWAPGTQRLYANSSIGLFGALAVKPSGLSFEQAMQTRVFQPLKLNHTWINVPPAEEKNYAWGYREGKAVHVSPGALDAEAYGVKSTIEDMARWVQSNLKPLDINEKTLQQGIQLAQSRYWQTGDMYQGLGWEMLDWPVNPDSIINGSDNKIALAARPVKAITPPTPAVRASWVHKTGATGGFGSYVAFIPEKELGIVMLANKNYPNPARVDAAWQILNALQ
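AmpC (5.3 nM in the dispensed reagent) in 20 mM phosphate pH 7.0 with 0.01% (detergent screen) or 0.0001% Triton X-100 was preincubated with compounds for 15 min at room temperature. Nitrocefin was then added from an 800 uM solution, and hydrolysis was followed at 480 nm.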
AmpC no deterg: blocks E. coli AmpC beta-lactamase in detergent-free assay; Potency, µM (series often up to 57.1 µM), without a hit: at the highest dose activity change, negative = inhibition, actives largely listed as inhibitors; AmpC nitrocefin hydrolysis, absorbance 480 nm, 0.0001% Triton; 330,000 compounds, 0.52% hits; P00811;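 note: plate controls were no compound for no effect and no enzyme for full effect; nearly all actives have a fitted effect of over 20% in size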
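AmpC (5.3 nM in the dispensed reagent) in 20 mM phosphate pH 7.0 with 0.01% (detergent screen) or 0.0001% Triton X-100 was preincubated with compounds for 15 min at room temperature. Nitrocefin was then added from an 800 uM solution, and hydrolysis was followed at 480 nm.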
Pf growth 96h: P. falciparum growth inhibition at 96 hour, primary screen for plastid delayed-death inhibitors; P. falciparum luciferase reporter growth, 96 h; 320,000 compounds, 6.9% hits; Potency, µM (top dose mostly 28.7 µM), for inactives: at the highest dose activity change, negative = inhibition, usual class: inhibitors
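Luminescence readout: decreased luciferase signal marks inhibited growth of reporter-expressing P. falciparum in infected red cells (2% hematocrit, 0.05% parasitemia final), exposed to compound two generations (96 h, 37 C, 5% CO2).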
Starred values were filed as active, the others as inactive; ? = inconclusive; · = not tested or not shown. Compounds with a hit are over-represented: about 11% of the library has one in this group of screens. Calls come from the whole dose curve; as a rule, active = well fitted curve in the direction sought with a large enough effect; inconclusive = small, poorly fitted or top-dose-only effect, or another doubt; inactive = no such curve, though single readings can be large; an effect the other way counts as inactive or inconclusive. Unless noted, % is set by controls: 0 for no effect and ±100 for the full control effect; potency is the fitted concentration of half-maximal effect.

SMILES | AMA1-RON2 inh | HCV inhibitor | Pf growth 48h | AmpC detergent | AmpC no deterg | Pf growth 96h
COc1ccc(CNC(=O)CCc2nc3cccnc3n2Cc2ccccc2)cc1 | · | · | · | -10% | · | ·
CCC1CN(S(=O)(=O)c2ccc3c(c2)NC(=O)CC(=O)N3)c2cc(Cl)ccc2O1 (stereo not drawn) | 10% | -22% | 2.1µM* | -10% | -50% | ?
CCOc1ccc(NC(=O)CSc2nc3ccccc3nc2N2CCCC2)cc1 | 9% | -10% | -17% | -10% | -32% | 12µM*
CCn1c(=O)c2cc(C(=O)Nc3cc(C)c(Cl)cc3OC)sc2c2ccccc21 | · | · | · | 13% | · | ·
Clc1ccc([C@H](Cn2ccnc2)OCc2csc3c(Cl)cccc23)c(Cl)c1 | · | · | ? | · | · | 5.7µM*
CCCCOC(=O)c1ccc(NC(=O)C2(c3cccs3)CCOCC2)cc1 | · | · | · | 6% | · | ·
COc1ccccc1NC(=O)CCn1nc(-c2ccccc2OC)c2c(C)cc(C)nc21 | · | · | · | 3% | · | ·
CCOc1ccccc1NC(=O)N1CCN(Cc2nc3ccc(C)cc3o2)CC1 | · | · | · | 10% | · | ·
Cc1ccc(C(=O)N2CCCC(c3nc4c(nnn4Cc4ccccc4)c(=O)[nH]3)C2)cc1 (stereo not drawn) | -5% | 17% | 10µM* | 1% | 56% | ·
COc1ccc(C(C)NC(=S)NCc2ccc(F)cc2)cc1 (stereo not drawn) | 16% | -20% | ? | -10% | -21% | -31%
O=C(NCc1noc2ccccc12)N1CCN(c2ccccc2)CC1 | · | · | · | -5% | · | ·
COc1ccc(-c2cc(=O)oc3c4c(ccc23)OCN(Cc2ccccc2)C4)cc1 | · | · | · | 16% | · | ·
CC(=O)n1cc([C@H]2C=C(C(=O)N3CCN(Cc4ccccc4)CC3)O[C@@H](OCc3ccc(CO)cc3)C2)c2ccccc21 | ? | ? | ? | 0% | 184% | 2.9µM*
CCc1ccc(-c2cc(C(F)(F)F)n3nc(C(=O)Nc4cnn(Cc5ccc(C)cc5)c4)cc3n2)s1 | 5% | 11µM* | · | ? | -11% | 4.7µM*
CCCn1c(SCC(=O)N2CCc3ccccc3C2)nc2c1c(=O)n(C)c(=O)n2C | -3% | 5% | -22% | 0% | -3% | -1%
O=C(c1ccc2nc(N3CCCCC3)sc2c1)N1CCN(Cc2ccc3c(c2)OCO3)CC1 | ? | ? | 4.1µM* | ? | 32µM* | 22%
Cc1cc(N2CCN(C(=O)c3ccco3)CC2)n2ncnc2n1 | 6% | 10% | 0% | -11% | -11% | 0%
CN1CCN(Cc2cc(Cl)c3cccnc3c2OC(=O)c2cccs2)CC1 | 37% | ? | ? | -4% | -35% | ?
CCOC(=O)C1CCN(C(=O)CN2C(=O)COc3ccc(C(C)(C)C)cc32)CC1 | -7% | -2% | -18% | 1% | 124% | 10µM*
CCOC(=O)c1cnn(-c2ccc(OC)cc2)c1C1CCN(C(=O)OC(C)(C)C)CC1 | · | · | · | 3% | · | ·
COc1ccccc1CCNC(=O)c1ccc(OC)c(OC2CCN(C(C)C)CC2)c1 | 9% | -2% | ? | 3% | 0% | -7%
CCCCn1c(SCC(=O)N2c3ccccc3Sc3ccccc32)nc2c1c(=O)n(C)c(=O)n2C | -6% | ? | 1.7µM* | 2% | 128% | ·
CCC(C)C1O[C@]2(C=CC1C)CC1CC(C/C=C(\C)[C@H](OC3CC(OC)C(O[C@H]4CC(OC)[C@@H](O)C(C)O4)C(C)O3)[C@@H](C)/C=C/C=C3\COC4C(O)C(C)=C[C@H](C(=O)O1)[C@@]34O)O2 (stereo partly drawn) | · | · | 15µM* | · | · | 13µM*
C/C(=N\NC(=O)c1cc(-c2ccncc2)nc2ccccc12)c1ccc(OC(F)F)cc1 | 10% | -12% | -27% | -13% | 26% | 3.3µM*
O=C(Nc1ccc(CN2CCCCC2)cc1)c1sc2ccccc2c1Cl | -2% | 11µM* | 62% | 2% | -7% | ?
SMILES | AMA1-RON2 inh | HCV inhibitor | Pf growth 48h | AmpC detergent | AmpC no deterg | Pf growth 96h
CC(=O)c1cccc(NC(=O)CCn2nc(C)c(S(=O)(=O)N3CCCCC3)c2C)c1 | · | · | · | -2% | · | ·
COCCN(Cc1ccc(C)c(Br)c1)S(=O)(=O)c1ccc2[nH]c(=O)ccc2c1 | · | · | · | -9% | · | ·
O=C(/C=C/c1ccccc1Cl)c1ccccc(=O)c1O | 60% | ? | 5.2µM* | -1% | ? | 3.7µM*
CCC(C)OC(=O)c1c(N)n(Cc2cccs2)c2nc3ccccc3nc12 (stereo not drawn) | 11% | ? | 0% | -15% | -18% | ·
CCOC(=O)Cn1c(CN(Cc2ccccc2)Cc2ccccc2)nc2c1c(=O)n(C)c(=O)n2C | 0% | ? | 5.9µM* | ? | 149% | ?
CC(C)c1cc(C(=O)NNC(=S)NC2CCCCC2)cs1 | 96% | ? | 120% | 6% | 14µM* | 102%
COc1cccc(C2CC(=O)N(c3ccc(F)cc3)C3=C2C(=O)OC3)c1OC (stereo not drawn) | · | · | · | -1% | · | ·
CCn1c(SCCOc2ccccc2F)nc2ccccc21 | · | · | · | -9% | · | ·
c1ccc(C[C@H]2CNCCN2CCc2cccc3ccccc23)cc1 | -6% | ? | ? | ? | 27% | ?
CCn1c(C)[n+](CCOC(C)=O)c2cc(Cl)c(Cl)cc21 | 37% | -1% | 2.3µM* | 3% | -4% | 34%
COc1ccc2c(CN3CC=C(c4ccccc4)CC3)cc(=O)oc2c1 | -20% | -7% | ? | 5% | -20% | ?
CNNC(=S)Nc1cccc(C(F)(F)F)c1 | 73% | -28% | 4.1µM* | -5% | -13% | ?
Cc1ccc(S(=O)(=O)N2CCCOC2CNC(=O)C(=O)NCCc2c[nH]c3ccccc23)cc1 (stereo not drawn) | -3% | ? | ? | ? | -36% | 13µM*
Cc1cccc(-n2c(/C=C/c3ccc([N+](=O)[O-])o3)nc3ccccc3c2=O)c1 | -5% | 10µM* | ? | 1% | -1% | 70%
Cc1ccc(NC(=O)/C(=C\c2cccc([N+](=O)[O-])c2)NC(=O)c2cccs2)cc1 | 7% | 9% | ? | -1% | -15% | ?
CCN(CC)CC(=O)Nc1sc(C)c(C)c1C(=O)c1ccc(C)cc1 | -14% | -21% | ? | -3% | 8% | 11%
CCN(c1ccccc1)S(=O)(=O)c1ccc2[nH]cc(C(=O)NCc3ccc(C)cc3)c(=O)c2c1 | · | · | · | -5% | · | ·
Cc1nn(C)cc1C(=O)/C=C/c1ccc([N+](=O)[O-])cc1 | 6% | 22µM* | 13µM* | 2% | -9% | 4.7µM*
Cc1ccc(C)c(C(=O)C(C)Sc2nc3nn(-c4ccccc4)c(=O)c-3c3n2CCCCC3)c1 (stereo not drawn) | 24% | -9% | ? | ? | -9% | 9.3µM*
COc1ccccc1-c1cccc([C@@H]2C[C@H]3[C@H](CON3C)CN2Cc2cc(Cl)cc(Cl)c2)c1 | -14% | ? | · | · | · | ·
O=C(Nc1ccccc1C(=O)NCc1ccco1)c1ccccc1 | -3% | -20% | -1% | 6% | -31% | 12%
COc1cccc(C(=O)Nc2ccc3nc(SCC(=O)N4CCc5ccccc54)sc3c2)c1 | · | · | · | 11% | · | ·
Cc1cc(C[n+]2cc(Cl)ccc2N)c2ncccc2c1 | -5% | -17% | 13µM* | 1% | -11% | ?
CCn1c(/C=C2\C(=O)N(C(C)C)c3ccccc32)nc2ccccc2c1=O | -25% | ? | 3.7µM* | 2% | 64% | ?

From PubChem BioAssay
